According to PubChem BioAssay (NCATS):
Inconclusive results are not listed. Entries that show only a call come without a potency. Activity calls are given as the source filed them. Calls follow the shape of the full dose curve.

The compounds below were run against Thyroid hormone receptor beta (Homo sapiens) (UniProt P10828) (assay: qHTS assay for small molecule agonists of thyroid hormone receptor beta signaling (AID 588545)). Details: TR-UAS-bla GripTite HEK 293, beta-lactamase ratio, agonist mode, 18 h; series mostly up to 76.7 µM.
Sequence of Thyroid hormone receptor beta (Homo sapiens) (P10828 whole entry, looked up): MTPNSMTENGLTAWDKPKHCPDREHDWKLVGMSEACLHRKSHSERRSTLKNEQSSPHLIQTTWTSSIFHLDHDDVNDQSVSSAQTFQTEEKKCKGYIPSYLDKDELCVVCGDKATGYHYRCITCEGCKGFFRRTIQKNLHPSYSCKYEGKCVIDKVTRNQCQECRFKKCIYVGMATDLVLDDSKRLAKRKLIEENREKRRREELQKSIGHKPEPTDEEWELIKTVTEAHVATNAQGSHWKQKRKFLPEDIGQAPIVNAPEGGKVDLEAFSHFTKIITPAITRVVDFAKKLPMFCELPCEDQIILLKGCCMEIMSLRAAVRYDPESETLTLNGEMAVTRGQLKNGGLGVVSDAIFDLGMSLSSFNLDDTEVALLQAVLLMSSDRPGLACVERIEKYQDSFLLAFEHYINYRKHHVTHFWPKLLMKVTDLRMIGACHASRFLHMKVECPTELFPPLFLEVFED
From the text: NIH Chemical Genomics Center [NCGC]
U.S. Environmental Protection Agency [EPA]
National Institutes of Environmental Health Sciences [NIEHS]
National Toxicology Program [NTP]
Thyroid hormone receptor (TR) belongs to nuclear hormone receptor superfamily. There are two subtypes for TR: TR-alpha and TR-beta. TR-beta plays a major role in regulating plasma cholesterol levels and it mediates the biological activities of thyroid hormone. Screening environmental chemicals on TR-beta signaling will provide important information for the mechanism of compound action.
NCGC Assay Protocol Summary
Using a beta-lactamase reporter-gene under control of the TR response element, a cell-based assay [GeneBLAzer TR-UAS-bla-GripTite assay developed by Invitrogen] was used to measure TR-beta signaling in agonist mode. TR-UAS-bla-GripTite HEK 293 cells were used with assay medium containing 2% charcoal/dextran FBS, 0.1 mM NEAA and 1 mM sodium pyruvate. The assay was performed in clear bottom black Greiner 1536-well plates. T3 was used as a positive control in the screen. Library compounds were measured for their ability to stimulate the reporter gene activity. Compounds were screened in a titration series in 1536-well format. The fluorescence intensity (405 nm excitation, 460/530 nm emission) was measured using an EnVision plate reader. Data was normalized relative to T3 control (10 nM, 100%), and DMSO only wells (basal, 0%). Concentration-response titration points for each compound were fitted to the Hill equation yielding concentrations of half-maximal stimulation (EC50) and maximal response (efficacy) values.
qHTS protocol for TR-beta beta-lactamase assay in agonist mode
[Step] [Parameter] [Value] [Description]
1. Reagent; 6 uL; 2500 cells/well
2. Incubation; 37 C for 4 hrs
- Dose response; start 3.8 uM, 1:3 dilutions, duplicates in first column
- Two columns of each 10 and 0.4 nM (finals) concentrations.
5. Incubation; 37 C for 18 hrs
6. Detection reagent; 1 uL of CCF4-dye
7. Incubation; RT for 2 hrs
8. Detection; Fluorescence; Envision plate reader

| SMILES | Potency |
| --- | --- |
| C#CC(C)(C)NC(=O)c1cc(Cl)cc(Cl)c1 | inactive |
| Clc1ccc([C@@]2(Cn3cncn3)C[C@H](Br)CO2)c(Cl)c1 | inactive |
| O=C(O)C(F)(F)C(F)(F)C(F)(F)C(F)(F)C(F)(F)C(F)(F)C(F)(F)C(F)(F)F | inactive |
| COC(=O)C(C)Oc1ccc(Oc2ccc(Cl)cc2Cl)cc1 (stereo not given) | inactive |
| FC(F)C(F)(F)OCC(Cn1cncn1)c1ccc(Cl)cc1Cl (stereo not given) | inactive |
| CO/N=C(/C(=O)OC)c1ccccc1COc1ccccc1C | inactive |
| COc1cc(OC)nc(Sc2cccc(Cl)c2C(=O)O)n1 | inactive |
| CCC(C)(C)c1cc(-n2nc3ccccc3n2)c(O)c(C(C)(C)CC)c1 | inactive |
| CCOC(=O)COc1cc(-c2nn(C)c(OC(F)F)c2Cl)c(F)cc1Cl | inactive |
| CC(C)C1(C)N=C(c2ncccc2C(=O)O)NC1=O (stereo not given) | inactive |
| CCOP(=S)(OCC)OC(Cl)C(Cl)(Cl)Cl (stereo not given) | inactive |
| CCCCCCCCCCCCC1=C(OC(C)=O)C(=O)c2ccccc2C1=O | inactive |
| O=c1[nH]c2ccccc2c(=O)o1 | inactive |
| CC(C)=CC1[C@H](C(=O)OCc2cccc(Oc3ccccc3)c2)C1(C)C (stereo not given in full) | inactive |
| CC[C@H]1CCCC(O[C@H]2CC[C@H](N(C)C)[C@@H](C)O2)[C@@H](C)C(=O)C2=C[C@@H]3[C@@H](C=C[C@@H]4C[C@@H](O[C@@H]5O[C@@H](C)[C@H](OC)[C@@H](OC)[C@H]5OC)C[C@@H]34)[C@@H]2CC(=O)O1 (stereo not given in full) | inactive |
| CC1COC(Cn2cncn2)(c2ccc(Oc3ccc(Cl)cc3)cc2Cl)O1 (stereo not given) | inactive |
| Cc1cc(Cl)ccc1OC(C)C(=O)O (stereo not given) | inactive |
| O=C(O)C1C(C(=O)O)C2(Cl)C(Cl)=C(Cl)C1(Cl)C2(Cl)Cl (stereo not given) | inactive |
| CNC(=O)N(C)c1nc2ccccc2s1 | inactive |
| O=C=Nc1ccc(Cl)cc1 | inactive |

| SMILES | Potency |
| --- | --- |
| O=C1NCCN1Cc1ccc(Cl)nc1 | inactive |
| CCC(C)(c1ccc(O)cc1)c1ccc(O)cc1 | inactive |
| [CH3][Sn]([CH3])([Cl])[Cl] | inactive |
| CCOP(N)(=O)Oc1ccc(SC)c(C)c1 (stereo not given) | inactive |
| CCOP(=O)(OCC)Oc1nc(Cl)c(Cl)cc1Cl | inactive |
| C#CCC1=C(C)[C@H](OC(=O)[C@H]2[C@H](C=C(C)C)C2(C)C)CC1=O | inactive |
| CC1(C)CC/C(=C\c2ccc(Cl)cc2)C1(O)Cn1cncn1 (stereo not given) | inactive |
| FC(F)(F)c1ccc(Cl)cc1 | inactive |
| Oc1ccc(C(c2ccc(O)cc2)(C(F)(F)F)C(F)(F)F)cc1 | inactive |
| C=CC1(C)OC(=O)N(c2cc(Cl)cc(Cl)c2)C1=O (stereo not given) | inactive |
| C#CCN1CC(=O)N(COC(=O)[C@@H]2[C@@H](C=C(C)C)C2(C)C)C1=O | inactive |
| C/C=C(\C)C(=O)O[C@H]1C[C@@H](OC(C)=O)[C@@]2(C(=O)OC)CO[C@H]3[C@@H](O)[C@@](C)([C@]45O[C@@]4(C)[C@H]4C[C@@H]5O[C@@H]5OC=C[C@@]54O)[C@H]4[C@]1(CO[C@]4(O)C(=O)OC)[C@@H]32 | inactive |
| CNC(=O)Oc1cc(C)c(SC)c(C)c1 | inactive |
| C/C(=N\NC(=O)Nc1cc(F)cc(F)c1)c1ncccc1C(=O)O | inactive |
| O=Cc1cccc(Oc2ccccc2)c1 | inactive |
| CCOc1nc(NC)nc(NC(=O)NS(=O)(=O)c2ccccc2C(=O)OC)n1 | inactive |
| CCCCOC(=O)c1ccccc1C(=O)O | inactive |
| CCOc1cc(C(C)(C)C)ccc1C1COC(c2c(F)cccc2F)=N1 (stereo not given) | inactive |
| O=S(=O)(c1ccc(Cl)cc1)c1cc(Cl)c(Cl)cc1Cl | inactive |
| CCNc1nc(NC(C)(C)C)nc(SC)n1 | inactive |
